High-throughput results deposited in PubChem by National Center for Advancing Translational Sciences (NCATS).
AMA1 RON2 block – disrupts binding of P. falciparum AMA1 to RON2 | 360,000 compounds, 0.2% hits | Potency, µM (titrated, usually from 58.2 µM), actives largely listed as inhibitors | AlphaScreen AMA1-biotinylated RON2 peptide binding; further: nearly all actives have a fitted effect of over 45% in size
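AMA1 (3D7) with his tag at 25 nM final met compounds first, then biotinylated RON2 peptide at 25 nM; detection used donor plus acceptor beads, 10 µg/mL apiece, read by AlphaScreen after 30 min at room temperature.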
MARV entry inh – blocks Marburg virus binding to or entry into cells; Marburg virus pseudotyped entry inhibition, cell reporter; Potency, µM (titrated, usually from 37.8 µM), usual class: inhibitors; 300,000 compounds, 1.8% hits; AID 540276; calls by dose curve; tested in HEK293 cells
Lassa entry inh – Lassa virus entry inhibition. 300,000 compounds, 1.2% hits. AID 540256. Potency, µM (series often up to 37.9 µM), actives largely listed as inhibitors. Lassa virus pseudotype entry inhibition, cell reporter; calls by dose curve; tested in HEK293 cells; further: nearly all actives have a fitted effect of over 50% in size
AmpC inh no detg – blocks E. coli AmpC beta-lactamase in detergent-free assay | P00811 | AmpC nitrocefin hydrolysis, absorbance 480 nm, 0.0001% Triton | Potency, µM (doses to about 57.1 µM), actives largely listed as inhibitors | 330,000 compounds, 0.52% hits | AID 485341; further: nearly all actives have a fitted effect of over 20% in size
Target sequence (P00811 whole entry, looked up): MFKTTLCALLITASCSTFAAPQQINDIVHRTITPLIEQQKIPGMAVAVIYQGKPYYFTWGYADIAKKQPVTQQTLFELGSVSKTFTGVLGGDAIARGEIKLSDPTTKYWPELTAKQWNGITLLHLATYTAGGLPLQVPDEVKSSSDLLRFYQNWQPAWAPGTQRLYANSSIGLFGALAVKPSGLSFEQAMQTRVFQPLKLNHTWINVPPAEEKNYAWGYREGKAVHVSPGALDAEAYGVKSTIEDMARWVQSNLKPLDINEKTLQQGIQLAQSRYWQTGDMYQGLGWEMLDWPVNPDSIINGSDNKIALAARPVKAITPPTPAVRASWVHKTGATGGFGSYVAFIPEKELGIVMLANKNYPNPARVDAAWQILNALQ
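AmpC (5.3 nM in the dispensed reagent) in 20 mM phosphate pH 7.0 with 0.01% (detergent screen) or 0.0001% Triton X-100 was preincubated with compounds for 15 min at room temperature. Nitrocefin was then added from an 800 uM solution, and hydrolysis was followed at 480 nm.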
AmpC detergent – inhibitors of E. coli AmpC beta-lactamase with detergent; P00811; AmpC hydrolysis of nitrocefin, absorbance 480 nm, 0.01% Triton; Potency, µM (highest dose often 114 µM), hits mostly inhibitors; 370,000 compounds, 0.041% hits; AID 485294; further: nearly all actives have a fitted effect of over 25% in size
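AmpC (5.3 nM in the dispensed reagent) in 20 mM phosphate pH 7.0 with 0.01% (detergent screen) or 0.0001% Triton X-100 was preincubated with compounds for 15 min at room temperature. Nitrocefin was then added from an 800 uM solution, and hydrolysis was followed at 480 nm.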
Hits are given with their value; n = inactive; u = inconclusive; x = no result given; [ ] = remark or other dose. The list is not random: actives were taken first. Their share in the collection is about 2.3%. Unless noted, the call rests on the fitted dose curve; in most records, active means well fitted curve in the direction sought with a large enough effect; inconclusive means small, poorly fitted or top-dose-only effect, or another doubt; inactive means no such curve, though single readings can be large; an effect the other way counts as inactive or inconclusive.

SMILES | AMA1 RON2 block | MARV entry inh | Lassa entry inh | AmpC inh no detg | AmpC detergent
CCn1ncc(Br)c1C(=O)Nc1ccc(C(C)C)cc1 | n | 12.6µM | n | n | n
CC(C)C[C@H](N)c1nnc(SCc2ccc(Cl)cc2Cl)o1 | x | u | n | x | n
Cc1ccc(S(=O)(=O)CC(=O)Nc2nc(C(C)(C)C)cs2)cc1 | n | n | 3.66µM | n | n
Cc1ccc(-c2cc(C(=O)NCCCN3CCCC3)c3ccccc3n2)cc1C | n | 11µM | u | n | n
O=S(=O)(c1ccc(Cl)cc1)c1nc(-c2ccccc2F)oc1NCc1ccccc1 | x | u | u | x | n
COc1cc(C2C(C#N)=C(N)Oc3c2ccc2ccccc32)ccc1OCC(=O)Nc1ccc(C)cc1 (configuration not stated) | n[11.6 µM] | u | u | n | n
O=C(c1cc(-c2ccncc2)nc2ccccc12)N1CCN(c2ccc(N3CCOCC3)nn2)CC1 | n | 15µM | n | n | n
O=c1nc(Nc2ccccc2)oc2ccccc12 | n | n | n | n | n
CC1CCc2[nH]c3ccc(C(=O)N(C)CC(=O)Nc4ccccc4Br)cc3c2C1 (configuration not stated) | u | u | u | 28.2µM | n
COc1ccc(Br)cc1CNC(=O)C1CCN(c2nnc(-n3cccc3CNc3ccc(C)cc3)s2)CC1 | x | n | x | x | n
COc1ccc2c(c1O)-c1cccc3c1C(C2)N(C)CC3 (configuration not stated) | x | 1µM | x | x | x
CC1CCN(C2=C(NS(=O)(=O)c3ccccc3)C(=O)c3ccccc3C2=O)CC1 | u | u | n | n | n
O=C(NNS(=O)(=O)c1ccc(Cl)cc1)c1cc(-c2ccccc2)nc2ccccc12 | n | n | n | 28.2µM | n
COc1ccc(N2CCN(CCCNC(=O)c3c(C)nn(-c4ccc(F)cc4)c3-n3cccc3)CC2)cc1 | x | x | n | x | n
CCCC[C@@H](C(=O)O)[C@H](C)CC(=O)Nc1cccc(C(=O)O)c1 | x | n | x | x | x
Cc1cccc(N2CCN(C(=O)Cn3ncc4c3-c3cc(C)ccc3OC4)CC2C)c1 (configuration not stated) | x | u | x | x | n
Cc1ccc(-c2cc3cccc[n+]3cc2-c2ccc(C)cc2)cc1 | n | 3.16µM | 6.51µM | n | n
CN(C)CCNc1c(N)c(=O)oc2ccccc12 | n | u | n | n | n
COc1ccc(OC)c2c1C(=O)c1ccccc1C2=O | n | n | n | n | n
CN(C)c1ccc(-c2csc(C(C)(O)c3ccc(F)c(F)c3)n2)cc1 (configuration not stated) | 20µM | x | x | x | x
CCCCCCCC[n+]1c(C)n(-c2ccccc2)c2ccc(NC(C)=O)cc21 | n | u | 7.08µM | n | u
CCOC(=O)c1cccc(NC(=O)Nc2cc(OC)ccc2OC)c1 | n | u | 16.4µM | n | u
COc1cccc(N2CC(NC(=O)CCCc3ccccc3)CC2=O)c1 (configuration not stated) | x | x | n | x | n
Cc1cccc(C)c1NC(=O)c1sc(-n2nc(C)c(Cc3ccccc3)c2C)nc1C | x | n | n | x | n
O=C(Nc1ccc(F)c(Cl)c1)N1CCC(CN2CCc3ccccc3C2)CC1 | x | x | n | x | n
SMILES | AMA1 RON2 block | MARV entry inh | Lassa entry inh | AmpC inh no detg | AmpC detergent
COc1ccccc1CNc1nc2c(S(=O)(=O)c3ccccc3)nnn2c2ccc(Cl)cc12 | x | n | x | x | n
Cc1ccc(NC(=O)C2CCCN(c3nnc(C)c4c(C)n(-c5ccccc5)nc34)C2)c(Cl)c1 (configuration not stated) | x | x | u | x | n
O=C(Nc1ccc(Cl)c(C(F)(F)F)c1)NC1CC2CCCC(C1)N2Cc1ccccc1 (configuration not stated) | n | 8.9µM | u | n | n
Cc1c(Cc2ccc3c(c2)OCO3)sc(NC(=O)c2cccc3ccccc23)c1C(N)=O | n | n | n | n | n
C(=N\Nc1nc(-c2ccccc2)cs1)/c1ccncc1 | n | n | u | n | n
CCOc1ccccc1NC(=O)c1cc2c(=O)[nH]c3ccccc3c2s1 | x | n | n | x | n
c1csc(-c2nc3ccccc3[nH]2)c1 | n | n | n | n | u
Nc1nc(-c2ccco2)c(-c2ccco2)s1 | n | n | n | n | n
O=C(N/N=C/c1ccccn1)c1cccc(NC(=O)c2ccccc2Cl)c1 | n | x | x | 18µM | n
CCC(CC)C(=O)c1c[nH]c(C(=O)NCc2cccs2)c1 | n | n | 2.51µM | n | n
COC[C@H]1O[C@]2(c3ccccc3)CO[C@@H]1[C@@H](C=Cc1ccccc1)C2 | x | n | u | x | x
CCN1CCN(CCCNC(=O)c2cc3c(s2)-c2c(C)cccc2OC3)CC1 | x | 10µM | x | x | n
CCOc1ccc(-c2cn(-c3cccc(SC)c3)c(=O)[nH]2)cc1 | n | u | n | 35.5µM | n
CCOC(=O)/C=C1\SCC(=O)N1CC(=O)NC(c1ccccc1)c1ccccc1 | n | n | n | 28.2µM | n
Cc1ccc(O)cc1Nc1ccnc2cc(-c3ccccn3)ccc12 | x | x | 25µM | x | x
CC1=C(c2ccc(C)c(C)c2)S(=O)(=O)N=C1N1CCC(C(=O)NCCc2ccc(Cl)cc2)CC1 | x | 3.98µM | x | x | n
Cc1nc2cc(NC(=O)Nc3nccs3)ccc2n1C | n | u | 13µM | n | n
c1ccc(-c2nc(N3CCCCCC3)c3ccccc3n2)nc1 | n | u | 3.98µM | n | n
CN1CCN(C(c2cccc(C(F)(F)F)c2)c2nnnn2Cc2ccccc2)CC1 (configuration not stated) | n | 15µM | u | n | n
Cn1c(N)c(C(=O)COC(=O)c2ccccc2C(=O)c2ccc(Cl)c([N+](=O)[O-])c2)c(=O)n(C)c1=O | n | 11.2µM | u | n | x
COc1ccc(-c2nc(-c3ccccc3)oc2NC(C)c2ccccc2)cc1 (configuration not stated) | x | n | u | x | x
O=C(O)c1cc(O)c2c(c1)[C@H]([C@H]1c3cc(C(=O)O)cc(O)c3C(=O)c3c(O[C@@H]4OC(CO)C(O)C(O)C4O)cccc31)c1cccc(O[C@@H]3OC(CO)C(O)C(O)C3O)c1C2=O (some centres not stated) | x | u | n | x | x
CC(C)[C@@H](OCc1ccccc1)[C@H](C)/C=N/OC[C@@H](O)[C@H]1O[C@@H]2OC(C)(C)O[C@@H]2[C@H]1O | x | n | x | x | x
Cc1cc(C(=O)Nc2ccc3ccccc3c2)oc1C | n | u | u | n | n
O=S1CCCS[C@@H]1c1cccnc1 (some centres not stated) | x | n | x | x | x
Cc1ccc(S(=O)(=O)Nc2nnc(C3CCCCC3)s2)cc1 | n | n | n | n | n
Oc1c(Cl)cc(Cl)c2cccnc12 | n | x | x | n | n
